Data reported in PubChem BioAssay (NCATS).
Inconclusive results are not listed. Activity calls are given as the source filed them. Calls follow the shape of the dose curve; as a rule, active = well fitted activation curve with a large enough effect; inconclusive = small, poorly fitted or top-dose-only effect; inactive = no such curve, though single readings can be large or run the other way.

These compounds were tested against Cellular tumor antigen p53 (Homo sapiens) (UniProt P04637) (assay: Primary qHTS for small molecule compounds that upregulate eGFP-tagged delta133p53alpha (in N-terminal) cells. (AID 2060322;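 also: cells pre-induced with doxycycline then dosed without doxycycline; series mostly up to about 56 µM; 0% = DMSO vehicle and 100% = reference activator; nearly all actives have a fitted effect of over 75% in size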)). Conditions: NCI-H358 eGFP-delta133p53alpha fluorescence, 24 h; activation: active compounds read high.
Chain of Cellular tumor antigen p53 (Homo sapiens) (P04637 whole entry, looked up): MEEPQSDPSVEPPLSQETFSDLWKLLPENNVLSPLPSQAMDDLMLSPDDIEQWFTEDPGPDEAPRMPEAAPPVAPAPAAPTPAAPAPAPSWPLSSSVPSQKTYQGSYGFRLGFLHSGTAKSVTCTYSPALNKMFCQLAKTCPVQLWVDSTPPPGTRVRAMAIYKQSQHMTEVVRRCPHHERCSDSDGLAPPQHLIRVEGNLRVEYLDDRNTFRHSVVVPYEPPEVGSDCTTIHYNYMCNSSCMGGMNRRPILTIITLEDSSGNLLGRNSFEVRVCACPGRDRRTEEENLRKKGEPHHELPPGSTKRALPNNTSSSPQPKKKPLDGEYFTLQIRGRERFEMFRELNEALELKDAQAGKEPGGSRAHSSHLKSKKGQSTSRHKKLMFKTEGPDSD
How it was run: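 NCI-H358 cells pre-induced 24 h with 10 ng/ml doxycycline for eGFP-delta133p53alpha, plated dox-free and exposed 24 h at 37C to titrated compounds. Fixed, Hoechst-stained; gated GFP peak intensity by laser scanning cytometry, normalized to DMSO (0%) and 57.5 uM 5-azacytidine (100%).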

| Compound | activation |
| --- | --- |
| CC(C)(C)NCC(O)COc1cccc2c1CCC(=O)N2 (configuration not stated) | 28.5% (inactive) |
| CCOC(=O)N1CCN([N+]([O-])=NOc2cc(ON=[N+]([O-])N3CCN(C(=O)OCC)CC3)c([N+](=O)[O-])cc2[N+](=O)[O-])CC1 | 5.87% (inactive) |
| CN1[C@@H]2CC[C@H]1CC(OC(=O)C(O)c1ccccc1)C2 (some centres not stated) | 5.08% (inactive) |
| CN1[C@@H]2CC(OC(=O)[C@H](CO)c3ccccc3)C[C@H]1[C@@H]1O[C@@H]12 (some centres not stated) | -10.7% (inactive) |
| C[C@@H](O[C@H]1OCCN(Cc2n[nH]c(=O)[nH]2)[C@H]1c1ccc(F)cc1)c1cc(C(F)(F)F)cc(C(F)(F)F)c1 | 7.53% (inactive) |
| CC(=O)C1=C(O)C=C2Oc3c(C(C)=O)c(O)c(C)c(O)c3C2(C)C1=O (configuration not stated) | 47.4% (inactive) |
| O=C(C=Cc1ccc(CN(CCO)CCc2c[nH]c3ccccc23)cc1)NO | 23.4% (inactive) |
| NCCCC[C@H](N[C@@H](CCc1ccccc1)C(=O)O)C(=O)N1CCC[C@H]1C(=O)O | -3.95% (inactive) |
| CC(C)(C)NC[C@H](O)COc1cccc2c1CCCC2=O | 8.47% (inactive) |
| CC(C)[N+]1(C)[C@@H]2CC[C@H]1CC(OC(=O)C(CO)c1ccccc1)C2 (some centres not stated) | 33.8% (inactive) |
| O=[N+]([O-])c1cccc(S(=O)(=O)NCCNS(=O)(=O)c2cccc([N+](=O)[O-])c2)c1 | 24.3% (inactive) |
| CC[C@H](NC(=O)[C@H](C)NC)C(=O)N1C[C@@H](O)C[C@H]1Cc1c(-c2[nH]c3cc(F)ccc3c2C[C@H]2C[C@H](O)CN2C(=O)[C@H](CC)NC(=O)[C@H](C)NC)[nH]c2cc(F)ccc12 | 21.3% (inactive) |
